Results as given in the supplement of paper PMC11219838.

Test system: Caenorhabditis elegans dauer (daf-2(e1370))
Assay: proportion of mobile C. elegans dauer larvae relative to DMSO control (fraction of DMSO control); higher = more viable, less nematicidal, active = 0.63 or less; extreme values may be limits of the assay
Conditions: 60 µM; 5 days; temperature: 20 °C
In short: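 Compound was added by pinning to 60 µM final, giving 0.6% v/v DMSO, in 96-well plates containing about 20 C. elegans dauers per well in liquid NGM. These dauers came from synchronized larvae held on MYOB plates with E. coli OP50 for 48 h at 25 °C. Plates were sealed and shaken at 200 rpm at 20 °C for 5 days. Under a dissection microscope, the proportion of mobile worms was scored relative to DMSO wells, and two biological replicates were averaged.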

Row | SMILES | proportion of mobile C. elegans dauer larvae
1 | CC(=O)Nc1ccc(-c2nnc(SCc3ccccc3)o2)cc1 | 1 (inactive)
2 | COc1ccc(-c2nnc(SCc3ccc(C#N)cc3)o2)cc1 | 1 (inactive)
3 | COc1ccc(-c2noc(-c3ccc(C)c(C)c3)n2)cc1 | 1 (inactive)
4 | O=C(CSc1nnc(-c2ccco2)o1)Nc1cccc(Cl)c1Cl | 1 (inactive)
5 | c1ccc(CSc2nnc(-c3ccccc3)o2)cc1 | 1 (inactive)
6 | O=C(Nc1ccccc1-c1nc(-c2cccnc2)no1)c1cccc(Cl)c1 | 1 (inactive)
7 | Cc1ccc(-c2noc(COc3ccc(Cl)cc3C)n2)cc1 | 1 (inactive)
8 | CCOc1cc(-c2nc(-c3ccc(C)nc3OCC)no2)cc(OCC)c1OCC | 1 (inactive)
9 | O=C(CSc1nnc(-c2ccc(Cl)cc2)o1)NC1CC2CCC1C2 (stereo unspecified) | 1 (inactive)
10 | Cc1ccc(C(=O)CSc2nnc(-c3ccco3)o2)o1 | 1 (inactive)
11 | Cc1ccc(SCc2nc(-c3ccc(C)cc3)no2)cc1 | 1 (inactive)
12 | Cn1cc(C(=O)CSc2nnc(-c3ccccc3)o2)c2ccccc21 | 1 (inactive)
13 | O=C(CSc1nnc(-c2ccccc2Cl)o1)Nc1ccc(F)cc1 | 1 (inactive)
14 | Cc1cc(C)c(C)c(OCc2nc(-c3cccnc3)no2)c1 | 1 (inactive)
15 | O=C(CSc1nnc(-c2ccncc2)o1)Nc1cc(Cl)cc(Cl)c1 | 1 (inactive)
16 | Brc1cccc(-c2nc(-c3ccccc3)no2)c1 | 1 (inactive)
17 | CCN(Cc1ccccc1)C(=O)c1ccccc1-c1nc(-c2cccc(C)c2)no1 | 1 (inactive)
18 | CC(C)c1ccc(OCc2nc(-c3ccncc3)no2)c(Br)c1 | 1 (inactive)
19 | COc1nc(C)ccc1-c1noc(-c2ccccc2C)n1 | 1 (inactive)

Row | SMILES | proportion of mobile C. elegans dauer larvae
20 | COc1ccc(Cl)cc1-c1noc(-c2ccccc2C)n1 | 1 (inactive)
21 | CCOc1ccc(NC(=O)CSc2nnc(-c3ccncc3)o2)cc1 | 1 (inactive)
22 | Fc1ccc(-c2noc(COc3ccccc3Cl)n2)cc1 | 1 (inactive)
23 | CCOc1ccccc1NC(=O)CSc1nnc(-c2ccco2)o1 | 1 (inactive)
24 | CNC(=O)c1ccccc1-c1nc(-c2ccccc2Cl)no1 | 1 (inactive)
25 | COc1ccc(OCc2nc(-c3ccccc3)no2)cc1 | 1 (inactive)
26 | Cc1ccc(-c2noc(-c3ccccc3OCC(N)=O)n2)cc1 | 1 (inactive)
27 | Cc1cccc(-c2nnc(SCC(=O)Nc3ccccc3F)o2)c1 | 1 (inactive)
28 | Cc1ccccc1-c1noc(-c2ccccc2OCC(N)=O)n1 | 1 (inactive)
29 | Clc1ccc(-c2nc(-c3ccncc3)no2)cc1 | 1 (inactive)
30 | Cc1ccccc1-c1nnc(SCC(=O)Nc2cc(C(F)(F)F)ccc2N2CCOCC2)o1 | 1 (inactive)
31 | Cc1cccc(-c2noc(-c3ccc(C)c(Cl)c3)n2)c1 | 1 (inactive)
32 | CC1CC(C)CN(C(=O)CSc2nnc(-c3ccccc3)o2)C1 (stereo unspecified) | 1 (inactive)
33 | CCOc1nc(-c2ccc(C)cc2)ccc1-c1noc(-c2ccco2)n1 | 1 (inactive)
34 | COc1ccc(-c2nnc(SCc3csc(N)n3)o2)cc1 | 1 (inactive)
35 | COc1ccccc1NC(=O)CSc1nnc(-c2ccc(Cl)cc2)o1 | 1 (inactive)
36 | Cc1ccccc1OCc1nc(-c2ccc3c(c2)OCO3)no1 | 1 (inactive)
37 | Cc1cccc(OCc2nc(-c3ccccc3Cl)no2)c1 | 1 (inactive)
38 | COc1ccccc1-c1nnc(SCC(=O)Nc2ccccc2Cl)o1 | 1 (inactive)

Test system: Ditylenchus dipsaci
Assay: proportion of mobile D. dipsaci (mixed stage) relative to DMSO control (fraction of DMSO control); higher = more viable, less nematicidal, active = 0.86 or less; extreme values may be limits of the assay
Conditions: 60 µM; 5 days; temperature: 20 °C
In short: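 Mobility, expressed relative to DMSO controls, is the mean of two biological replicates. The test organisms were D. dipsaci grown on pea plants in Gamborg B-5 agar and extracted into water by filter funnel, with about 20 added per well of a 96-well plate in distilled water. Compound was pinned to 60 µM final (0.6% v/v DMSO), plates were sealed and shaken at 200 rpm for 5 days at 20 °C, and mobile worms were scored under a microscope once 2 µL 1 M NaOH had been added.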

Row | SMILES | proportion of mobile D. dipsaci
39 | CC(=O)Nc1ccc(-c2nnc(SCc3ccccc3)o2)cc1 | 1 (inactive)
40 | COc1ccc(-c2nnc(SCc3ccc(C#N)cc3)o2)cc1 | 1 (inactive)
41 | COc1ccc(-c2noc(-c3ccc(C)c(C)c3)n2)cc1 | 1 (inactive)
42 | O=C(CSc1nnc(-c2ccco2)o1)Nc1cccc(Cl)c1Cl | 1 (inactive)
43 | c1ccc(CSc2nnc(-c3ccccc3)o2)cc1 | 0.864 (inactive)
44 | O=C(Nc1ccccc1-c1nc(-c2cccnc2)no1)c1cccc(Cl)c1 | 1 (inactive)
45 | Cc1ccc(-c2noc(COc3ccc(Cl)cc3C)n2)cc1 | 1 (inactive)
46 | CCOc1cc(-c2nc(-c3ccc(C)nc3OCC)no2)cc(OCC)c1OCC | 1 (inactive)
47 | O=C(CSc1nnc(-c2ccc(Cl)cc2)o1)NC1CC2CCC1C2 (stereo unspecified) | 1 (inactive)
48 | Cc1ccc(C(=O)CSc2nnc(-c3ccco3)o2)o1 | 1 (inactive)
49 | Cc1ccc(SCc2nc(-c3ccc(C)cc3)no2)cc1 | 1 (inactive)
50 | Cn1cc(C(=O)CSc2nnc(-c3ccccc3)o2)c2ccccc21 | 1 (inactive)
51 | O=C(CSc1nnc(-c2ccccc2Cl)o1)Nc1ccc(F)cc1 | 1 (inactive)
52 | Cc1cc(C)c(C)c(OCc2nc(-c3cccnc3)no2)c1 | 1 (inactive)
53 | O=C(CSc1nnc(-c2ccncc2)o1)Nc1cc(Cl)cc(Cl)c1 | 0.955 (inactive)
54 | Brc1cccc(-c2nc(-c3ccccc3)no2)c1 | 1 (inactive)
55 | CCN(Cc1ccccc1)C(=O)c1ccccc1-c1nc(-c2cccc(C)c2)no1 | 1 (inactive)
56 | CC(C)c1ccc(OCc2nc(-c3ccncc3)no2)c(Br)c1 | 1 (inactive)
57 | COc1nc(C)ccc1-c1noc(-c2ccccc2C)n1 | 1 (inactive)

Row | SMILES | proportion of mobile D. dipsaci
58 | COc1ccc(Cl)cc1-c1noc(-c2ccccc2C)n1 | 1 (inactive)
59 | CCOc1ccc(NC(=O)CSc2nnc(-c3ccncc3)o2)cc1 | 1 (inactive)
60 | Fc1ccc(-c2noc(COc3ccccc3Cl)n2)cc1 | 1 (inactive)
61 | CCOc1ccccc1NC(=O)CSc1nnc(-c2ccco2)o1 | 1 (inactive)
62 | CNC(=O)c1ccccc1-c1nc(-c2ccccc2Cl)no1 | 1 (inactive)
63 | COc1ccc(OCc2nc(-c3ccccc3)no2)cc1 | 1 (inactive)
64 | Cc1ccc(-c2noc(-c3ccccc3OCC(N)=O)n2)cc1 | 1 (inactive)
65 | Cc1cccc(-c2nnc(SCC(=O)Nc3ccccc3F)o2)c1 | 1 (inactive)
66 | Cc1ccccc1-c1noc(-c2ccccc2OCC(N)=O)n1 | 1 (inactive)
67 | Clc1ccc(-c2nc(-c3ccncc3)no2)cc1 | 1 (inactive)
68 | Cc1ccccc1-c1nnc(SCC(=O)Nc2cc(C(F)(F)F)ccc2N2CCOCC2)o1 | 1 (inactive)
69 | Cc1cccc(-c2noc(-c3ccc(C)c(Cl)c3)n2)c1 | 1 (inactive)
70 | CC1CC(C)CN(C(=O)CSc2nnc(-c3ccccc3)o2)C1 (stereo unspecified) | 1 (inactive)
71 | CCOc1nc(-c2ccc(C)cc2)ccc1-c1noc(-c2ccco2)n1 | 1 (inactive)
72 | COc1ccc(-c2nnc(SCc3csc(N)n3)o2)cc1 | 1 (inactive)
73 | COc1ccccc1NC(=O)CSc1nnc(-c2ccc(Cl)cc2)o1 | 1 (inactive)
74 | Cc1ccccc1OCc1nc(-c2ccc3c(c2)OCO3)no1 | 1 (inactive)
75 | Cc1cccc(OCc2nc(-c3ccccc3Cl)no2)c1 | 1 (inactive)
76 | COc1ccccc1-c1nnc(SCC(=O)Nc2ccccc2Cl)o1 | 1 (inactive)
